# Laboratory results reported in PubChem BioAssay (Tox21).
# Inconclusive results are not listed. A call without a number means that no potency is given here. Calls of active or inactive are those of the source. Calls follow the shape of the dose curve; as a rule, active = well fitted curve in the direction sought with a large enough effect in the repeat runs; inconclusive = weak or mixed curves; inactive = no such curve, though single readings can be large; an effect the other way counts as inactive or inconclusive. Starred links: 1 amine or outer side, 2 acyl side, 3 side chain; linkers in the order of their positions; H or OH if unused. Positions of bridges follow the written chain, without caps; N, C: chain ends. Non-standard residues stand in square brackets, D forms with d. Residues, ends and D or L forms follow the SMILES beside them. *: point of attachment. X5 = NC1=N[C@@H]([C@H](N[*:1])C(=O)[*:2])C[C@H](O)N1; ΔAla(Z-3-ureido) = NC(=O)N/C=C(\N)C(=O)O; β3hOrn = NCCC[C@H](N)CC(=O)*; Dap = NC[C@H](N)C(=O)O
# Molecular target: Aryl hydrocarbon receptor (Homo sapiens) (UniProt P35869)
# Test: qHTS assay to identify small molecule that activate the aryl hydrocarbon receptor (AhR) signaling pathway (AID 743085); also: nearly all actives have a fitted effect of over 15% in size; also: potency is read from the fitted curve at half-maximal effect
# Details: HepG2 AhR-luc (HG2L7.5c1), luciferase, 24 h; series mostly up to 70.3 µM
# In short: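 Luminescence read-out: ONE-Glo reagent, 30 min at room temperature, in HG2L7.5c1 HepG2 reporter cells treated 24 h at 37C. Viability was measured beforehand by CellTiter-Fluor fluorescence after 30 min at 37C.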
# Sequence of Aryl hydrocarbon receptor (Homo sapiens) (P35869 whole entry, looked up): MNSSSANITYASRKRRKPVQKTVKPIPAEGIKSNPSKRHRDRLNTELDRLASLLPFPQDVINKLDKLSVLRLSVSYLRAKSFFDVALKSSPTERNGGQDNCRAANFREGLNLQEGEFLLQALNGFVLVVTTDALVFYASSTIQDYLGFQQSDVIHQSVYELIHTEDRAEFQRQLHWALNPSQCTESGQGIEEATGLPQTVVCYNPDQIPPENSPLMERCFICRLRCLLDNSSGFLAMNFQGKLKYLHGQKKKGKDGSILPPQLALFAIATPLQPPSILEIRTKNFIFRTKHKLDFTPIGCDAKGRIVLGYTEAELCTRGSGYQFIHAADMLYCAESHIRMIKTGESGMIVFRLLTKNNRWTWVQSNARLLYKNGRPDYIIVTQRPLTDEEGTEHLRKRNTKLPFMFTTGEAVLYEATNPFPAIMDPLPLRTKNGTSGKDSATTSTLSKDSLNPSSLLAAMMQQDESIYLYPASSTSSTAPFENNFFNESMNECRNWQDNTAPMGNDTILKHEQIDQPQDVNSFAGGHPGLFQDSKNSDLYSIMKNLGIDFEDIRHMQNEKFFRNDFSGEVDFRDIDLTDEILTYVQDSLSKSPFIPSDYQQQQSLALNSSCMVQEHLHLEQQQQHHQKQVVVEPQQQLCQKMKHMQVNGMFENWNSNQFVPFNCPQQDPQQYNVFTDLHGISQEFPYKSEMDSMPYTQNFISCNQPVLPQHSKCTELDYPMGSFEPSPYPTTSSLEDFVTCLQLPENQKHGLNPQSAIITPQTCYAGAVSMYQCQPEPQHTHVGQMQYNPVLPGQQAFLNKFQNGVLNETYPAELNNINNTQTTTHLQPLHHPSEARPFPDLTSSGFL
row,Compound,Potency
1,CCCN(CC)C(CC)C(=O)Nc1c(C)cccc1C (stereo unspecified),inactive
2,CN[C@@H]1[C@@H](O)[C@@H](O[C@@H]2[C@@H](O)[C@H](OC3OC(CN)=CCC3N)[C@@H](N)C[C@H]2N)OC[C@]1(C)O (stereo partly specified),inactive
3,Cn1cc(NC(=O)c2cc(NC(=O)c3cc(NC=O)cn3C)cn2C)cc1C(=O)NCCC(=N)N,inactive
4,CS(=O)(=O)Nc1cc2occ(NC=O)c(=O)c2cc1Oc1ccccc1,inactive
5,O=c1[nH]cnc2[nH]cc(CN3CCCCC3)c12,inactive
6,CNC[C@@H]1CC[C@@H](N)[C@@H](O[C@H]2[C@H](O)[C@@H](O[C@H]3OC[C@](C)(O)[C@H](NC)[C@H]3O)[C@H](N)C[C@@H]2N)O1,inactive
7,C=C1CC2C3CCC4=CC(=O)C=C[C@]4(C)[C@@]3(F)[C@@H](O)C[C@]2(C)[C@@]1(O)C(=O)COC(C)=O (stereo partly specified),inactive
8,NCCC(=O)[N-][C@@H](Cc1cnc[nH]1)C(=O)O.[Zn],inactive
9,OCC(O)COc1ccc(Cl)cc1 (stereo unspecified),inactive
10,C[C@H]1C[C@H]2[C@@H]3CCC4=CC(=O)C=C[C@]4(C)[C@@]3(F)[C@@H](O)C[C@]2(C)[C@@]1(O)C(=O)CCl,6.68 µM (active)
11,CCC(C)C(C(=O)OCC[N+](C)(CC)CC)c1ccccc1 (stereo unspecified),inactive
12,Cc1c(O)cc2c(c1C)O[C@](C)(CCC[C@H](C)CCC[C@H](C)CCCC(C)C)CC2,inactive
13,c1ccc2c(CCC3CCNCC3)c[nH]c2c1,11.9 µM (active)
14,Cc1ccccc1CNc1ncnc2c1ncn2[C@@H]1O[C@H](CO)[C@@H](O)[C@H]1O,inactive
15,CC(C)(C)CC(=O)OCC(=O)[C@@]12OC(C)(C)O[C@@H]1C[C@H]1[C@@H]3CCC4=CC(=O)C=C[C@]4(C)[C@@]3(F)[C@@H](O)C[C@@]12C,inactive
16,CC(=O)N[C@@H](CC(=O)N[C@@H](CCC(=O)O)C(=O)O)C(=O)O,inactive

row,Compound,Potency
1,C=C1c2c(Cl)ccc(O)c2C(O)=C2C(=O)[C@]3(O)C(O)=C(C(N)=O)C(=O)[C@@H](N(C)C)[C@@H]3[C@@H](O)[C@H]12,inactive
2,CCCCCCCCCCCCCCCC(=O)OC[C@@H](COP(=O)([O-])OCC[N+](C)(C)C)OC(=O)CCCCCCCCCCCCCCC,inactive
3,C[N+](C)(CCCCCC[N+](C)(C)C1c2ccccc2-c2ccccc21)C1c2ccccc2-c2ccccc21,inactive
4,Cc1cc(Nc2ccccc2C(=O)O)ccc1Cl,26.6 µM (active)
5,NCCC[C@H](N)CC(=O)N[C@H]1CNC(=O)[C@H]([C@H]2C[C@H](O)NC(N)=N2)NC(=O)/C(=C/NC(N)=O)NC(=O)[C@H](CO)NC(=O)[C@H](CO)NC1=O (β3hOrn-[Dap]SS[ΔAla(Z-3-ureido)][X5]; lactam 1-C),inactive
6,CCCCCCCCCCCCCCCCCC(=O)OCCO,inactive
7,CO[C@H]1[C@@H](O)[C@H](N)[C@@H](O[C@H]2O[C@H]([C@H](C)N)CC[C@H]2N)[C@H](O)[C@@H]1N(C)C(=O)CN,inactive
8,CCCC(=O)Nc1ncnc2c1ncn2[C@@H]1O[C@@H]2COP(=O)(O)O[C@H]2[C@H]1OC(=O)CCC,inactive
9,CN(CCO)CC(O)Cn1cnc2c1c(=O)n(C)c(=O)n2C (stereo unspecified) (tested in a mixture with another compound),inactive
10,CCOC(=O)[C@H](CCc1ccccc1)N[C@H]1CCCN2CCC[C@@H](C(=O)O)N2C1=O,inactive
11,O=C[C@H](O)[C@@H](O)[C@H](O[C@H]1O[C@H](CO)[C@@H](O[C@H]2O[C@H](CO)[C@@H](O)[C@H](O)[C@H]2O)[C@H](O)[C@H]1O)[C@H](O)CO,inactive
12,CC(=O)OC[C@H]1O[C@@H](O[C@H]2[C@H](O)[C@@H](OC(=O)c3ccccc3C(=O)O)[C@H](O)O[C@@H]2COC(C)=O)[C@H](O)[C@@H](OC(=O)c2ccccc2C(=O)O)[C@@H]1O,inactive
13,CS(=O)(=O)OCCCNCCCOS(C)(=O)=O,inactive
14,CN=C(NC)NCc1ccccc1,inactive
15,CS(=O)(=O)NC(=O)CCC/C=C\C[C@H]1C(=O)C[C@@H](O)[C@@H]1/C=C/[C@H](O)COc1ccccc1,inactive
16,COc1cc(S(C)=O)ccc1-c1nc2ncccc2[nH]1 (stereo unspecified),2.11 µM (active)

# System: not listed separately
# Test: qHTS assay to identify small molecule that activate the aryl hydrocarbon receptor (AhR) signaling pathway - cell viability counter screen (AID 743086);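 also: HepG2 liver cells carrying the AhR DRE luciferase reporter; nearly all actives have a fitted effect of over 45% in size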
# Details: HepG2-AhR-luc viability, CellTiter-Fluor, 24 h; series mostly up to 70.3 µM
# In short: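 HepG2-AhR-luc (HG2L7.5c1) cells, 4000/well, were preincubated 5 h at 37C, exposed to compound in qHTS format for 24 hr at 37C, then given CellTiter-Fluor for 30 min; viability was read as fluorescence in the reporter wells.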
row,Compound,Potency
1,CCCN(CC)C(CC)C(=O)Nc1c(C)cccc1C (stereo unspecified),inactive
2,Cn1cc(NC(=O)c2cc(NC(=O)c3cc(NC=O)cn3C)cn2C)cc1C(=O)NCCC(=N)N,inactive
3,O=c1[nH]cnc2[nH]cc(CN3CCCCC3)c12,inactive
4,C[C@]12C=CC(=O)C=C1CC[C@@H]1[C@@H]2[C@@H](O)C[C@@]2(C)[C@H]1CC[C@]2(O)C(=O)COC(=O)CCC(=O)O,inactive
5,CNC[C@@H]1CC[C@@H](N)[C@@H](O[C@H]2[C@H](O)[C@@H](O[C@H]3OC[C@](C)(O)[C@H](NC)[C@H]3O)[C@H](N)C[C@@H]2N)O1,inactive
6,C=C1CC2C3CCC4=CC(=O)C=C[C@]4(C)[C@@]3(F)[C@@H](O)C[C@]2(C)[C@@]1(O)C(=O)COC(C)=O (stereo partly specified),inactive
7,O=C(NOC[C@H](O)CO)c1ccc(F)c(F)c1Nc1ccc(I)cc1F,inactive
8,NCCC(=O)[N-][C@@H](Cc1cnc[nH]1)C(=O)O.[Zn],inactive
9,OCC(O)COc1ccc(Cl)cc1 (stereo unspecified),inactive
10,CCN(CC)c1ccc(N=Nc2ccc(S(=O)(=O)N(C)C)cc2)c(S(=O)(=O)NCC[n+]2ccccc2)c1,inactive
11,CCC(C)C(C(=O)OCC[N+](C)(CC)CC)c1ccccc1 (stereo unspecified),inactive
12,Cc1c(O)cc2c(c1C)O[C@](C)(CCC[C@H](C)CCC[C@H](C)CCCC(C)C)CC2,inactive
13,CC(=O)OCC(=O)[C@@]1(O)[C@H](C)C[C@H]2[C@@H]3C[C@H](F)C4=CC(=O)C=C[C@]4(C)[C@H]3[C@@H](O)C[C@@]21C,inactive
14,CC(C)(C)CC(=O)OCC(=O)[C@@]12OC(C)(C)O[C@@H]1C[C@H]1[C@@H]3CCC4=CC(=O)C=C[C@]4(C)[C@@]3(F)[C@@H](O)C[C@@]12C,inactive
15,CC(=O)N[C@@H](CC(=O)N[C@@H](CCC(=O)O)C(=O)O)C(=O)O,inactive
16,C=C1c2c(Cl)ccc(O)c2C(O)=C2C(=O)[C@]3(O)C(O)=C(C(N)=O)C(=O)[C@@H](N(C)C)[C@@H]3[C@@H](O)[C@H]12,inactive
17,C[N+](C)(CCCCCC[N+](C)(C)C1c2ccccc2-c2ccccc21)C1c2ccccc2-c2ccccc21,inactive
18,NCCC[C@H](N)CC(=O)N[C@H]1CNC(=O)[C@H]([C@H]2C[C@H](O)NC(N)=N2)NC(=O)/C(=C/NC(N)=O)NC(=O)[C@H](CO)NC(=O)[C@H](CO)NC1=O (β3hOrn-[Dap]SS[ΔAla(Z-3-ureido)][X5]; lactam 1-C),inactive
19,CCCCCCCCCCCCCCCCCC(=O)OCCO,inactive
20,CO[C@H]1[C@@H](O)[C@H](N)[C@@H](O[C@H]2O[C@H]([C@H](C)N)CC[C@H]2N)[C@H](O)[C@@H]1N(C)C(=O)CN,inactive
21,CCCC(=O)Nc1ncnc2c1ncn2[C@@H]1O[C@@H]2COP(=O)(O)O[C@H]2[C@H]1OC(=O)CCC,inactive
22,CN(CCO)CC(O)Cn1cnc2c1c(=O)n(C)c(=O)n2C (stereo unspecified) (tested in a mixture with another compound),inactive
23,CCOC(=O)[C@H](CCc1ccccc1)N[C@H]1CCCN2CCC[C@@H](C(=O)O)N2C1=O,inactive
24,O=C[C@H](O)[C@@H](O)[C@H](O[C@H]1O[C@H](CO)[C@@H](O[C@H]2O[C@H](CO)[C@@H](O)[C@H](O)[C@H]2O)[C@H](O)[C@H]1O)[C@H](O)CO,inactive
25,CC(=O)OC[C@H]1O[C@@H](O[C@H]2[C@H](O)[C@@H](OC(=O)c3ccccc3C(=O)O)[C@H](O)O[C@@H]2COC(C)=O)[C@H](O)[C@@H](OC(=O)c2ccccc2C(=O)O)[C@@H]1O,inactive
26,CS(=O)(=O)OCCCNCCCOS(C)(=O)=O,inactive
27,CN=C(NC)NCc1ccccc1,inactive
28,CC1(C)S[C@@H]2[C@H](NC(=O)C(C(=O)Oc3ccc4c(c3)CCC4)c3ccccc3)C(=O)N2[C@H]1C(=O)O (stereo partly specified),inactive
29,COc1cc(S(C)=O)ccc1-c1nc2ncccc2[nH]1 (stereo unspecified),inactive
